Experimental data as given in the supplement of paper PMC6555819.

Assays:
Test in all cases: PBM binding z-score (relative to random genomic background probes); higher = stronger binding; sequences stand for … in GC…GCGATTGACAGCGTAGAATGAAGG
[1] = system: PPARg:RXRa DBDmut IVT, anti-RXR (DBD mutation: RXRa K156A/R161A, NR concentration 270 nM, RXRa partner concentration 90 nM)
Summary of the method: (§1)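 Binding z-scores take random background probes as their reference. They come from custom Agilent 4×180K protein-binding microarrays incubated 1 h with ligand-free nuclear receptor dimers, with antibodies against each partner (one per run) detecting binding. Scanned fluorescence was regression-normalized.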

[2] = system: PPARg:RXRa IVT, anti-PPARg (NR concentration 270 nM, RXRa partner concentration 90 nM)
Summary of the method: as §1

[3] = system: PPARg homodimer (NR concentration 180 nM)
Summary of the method: as §1

[4] = system: PXR:RXRa (NR concentration 270 nM, RXRa partner concentration 90 nM)
Summary of the method: as §1

[5] = system: PXR homodimer (NR concentration 270 nM)
Summary of the method: as §1

[6] = system: RARa:RXR (NR concentration 270 nM, RXRa partner concentration 90 nM)
Summary of the method: as §1

[7] = system: RARa homodimer (NR concentration 270 nM)
Summary of the method: as §1

[8] = system: RARb:RXRa (NR concentration 270 nM, RXRa partner concentration 90 nM)
Summary of the method: as §1

[9] = system: RARb homodimer (NR concentration 270 nM)
Summary of the method: as §1

[10] = system: RARg:RXRa (NR concentration 270 nM, RXRa partner concentration 90 nM)
Summary of the method: as §1

[11] = system: RARg homodimer (NR concentration 270 nM)
Summary of the method: as §1

[12] = system: RXRa DBDmut IVT, anti-RXR (DBD mutation: RXRa K156A/R161A, NR concentration 90 nM)
Summary of the method: as §1

[13] = system: RXRa homodimer (NR concentration 180 nM)
Summary of the method: as §1

[14] = system: THRa:RXRa (NR concentration 90 nM, RXRa partner concentration 90 nM)
Summary of the method: as §1

[15] = system: THRa homodimer (NR concentration 90 nM)
Summary of the method: as §1

[16] = system: VDR homodimer (NR concentration 270 nM)
Summary of the method: as §1

Sequence | PBM binding z-score [1] | PBM binding z-score [2] | PBM binding z-score [3] | PBM binding z-score [4] | PBM binding z-score [5] | PBM binding z-score [6] | PBM binding z-score [7] | PBM binding z-score [8] | PBM binding z-score [9] | PBM binding z-score [10] | PBM binding z-score [11] | PBM binding z-score [12] | PBM binding z-score [13] | PBM binding z-score [14] | PBM binding z-score [15] | PBM binding z-score [16]
CTATGTAGGTGAAGGGGGTCATTCAGTTTGAAAG | 7.88 | 8.11 | 2.81 | 5.89 | 9.91 | 6.01 | 0.852 | 3.52 | 3.79 | 4.75 | 3.55 | 2.11 | 5.63 | 3.88 | 1.67 | 5.55
CCGAGCAGGTTACGAGGGGGCATTCAGTGCGAAT | 1.69 | 2.54 | 1.34 | 5.19 | 4.97 | 3.16 | 0.223 | 2.22 | 2.17 | 3.02 | 2.4 | 1.56 | 2.21 | 3.81 | 0.885 | 3.5
TCGAGTAGGTTACGGGGGCAATCAGGGATGAAGA | 4.86 | 6.27 | 1.35 | 2.64 | 0.755 | 2.99 | -0.0158 | 2.43 | 2.12 | 3.25 | 2.36 | 1.52 | 2.73 | 3.4 | 0.675 | 2.03
CCGAGTAGGCTACGAGGGGGCATTCAGTGCGAAT | 2.33 | 1.4 | 0.546 | 2.05 | 3.02 | 1.31 | -0.663 | 0.81 | 0.928 | 1.09 | 0.795 | 0.409 | 0.458 | 1.79 | -0.405 | 2.19
CTATGTAGGTTAAGTGGGTCATTCAGTTTGAAAG | 7.7 | 7.89 | 1.59 | 2.36 | 4.47 | 2.23 | 0.913 | 2.15 | 2.4 | 1.97 | 1.95 | 0.703 | 1.73 | 1.97 | 0.347 | 2.29
TCGAGTAGGTTACGGAGGCATTCAGGGATGAAGA | 3.09 | 3.05 | 0.325 | 0.0271 | -0.388 | 0.547 | -0.666 | 0.731 | 0.171 | 0.578 | 0.4 | -0.134 | 0.833 | 1.1 | -0.655 | -0.549
CCGAGTAGGTTACGAGGGGGCATGCAGTGCGAAT | 4.44 | 4.36 | 2.26 | 4.24 | 2.63 | 2.98 | 0.865 | 2.26 | 2.07 | 3.17 | 2.67 | 1.12 | 2.12 | 3.73 | 0.433 | 2.6
CCGAGTATGTTACGAGGGGGCATTCAGTGCGAAT | 1.52 | 1.95 | 1.3 | 3.07 | 4.74 | 2.27 | 0.735 | 1.15 | 1.63 | 1.76 | 1.26 | 2.1 | 1.31 | 2.31 | 0.458 | 3.74
CTATGTAGGTTTAGGGGGTCATTCAGTTTGAAAG | 3.47 | 4.95 | 3.1 | 5.4 | 9.15 | 5.1 | 1.56 | 2.93 | 3.42 | 4.23 | 3.14 | 2.35 | 4.8 | 3.52 | 1.9 | 5.35
CCGAGTAGGTTACGATGGGGCATTCAGTGCGAAT | 4.25 | 3.03 | -0.0463 | 0.69 | 0.101 | 0.251 | -0.659 | 1.03 | 0.657 | 0.828 | 0.851 | 0.0778 | 0.63 | 1.08 | -0.789 | 0.231
TCGAGTAGGTTCCGGGGGCATTCAGGGATGAAGA | 1.44 | 2.23 | 1.05 | 2.68 | 1.13 | 1.96 | -0.469 | 1.17 | 1.25 | 1.57 | 1.13 | 1.02 | 1.33 | 3.53 | 1.08 | 3.01
CCGAGTAGGTTACGAGGGGGGATTCAGTGCGAAT | 5.06 | 4.91 | 2 | 3.27 | 2.11 | 2.61 | 0.858 | 1.84 | 1.82 | 2.43 | 1.99 | 1.88 | 1.24 | 3.19 | 1.76 | 1.94
TCGATTAGGTTACGGGGGCATTCAGGGATGAAGA | 5.15 | 5.84 | 2.49 | 3.63 | 2.83 | 3.51 | 1.32 | 3.28 | 2.92 | 3.79 | 3.07 | 2.95 | 3.17 | 4.36 | 2.54 | 4.05
